A selection: hits, their analogues and other compounds. The true share with any hit is near 7%.
ATXN2 expr inh = inhibitors of ATXN2 expression | HEK-293 ATXN2-luciferase reporter, luminescence, 24 h | Potency, µM (series often up to 57 µM), actives largely listed as inhibitors | 360,000 tested, 0.72% active | AID 1745845; note: nearly all actives have a fitted effect of over 55% in size
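ATXN2-luciferase reporter cells (luciferase flanked by upstream and downstream ATXN2 gene portions) were treated 24 h at 37 °C with compounds at up to 57 uM. SteadyGlo luminescence gave expression; GF-AFC fluorescence gave viability.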
DRD3 agonist = activates the human D3 dopamine receptor. D3R DiscoveRx beta-arrestin cells, luminescence, 90 min. 410,000 tested, 0.58% active. P35462. max activation, %; in the data active = max activation above about 30%
Target sequence (P35462 whole entry, looked up): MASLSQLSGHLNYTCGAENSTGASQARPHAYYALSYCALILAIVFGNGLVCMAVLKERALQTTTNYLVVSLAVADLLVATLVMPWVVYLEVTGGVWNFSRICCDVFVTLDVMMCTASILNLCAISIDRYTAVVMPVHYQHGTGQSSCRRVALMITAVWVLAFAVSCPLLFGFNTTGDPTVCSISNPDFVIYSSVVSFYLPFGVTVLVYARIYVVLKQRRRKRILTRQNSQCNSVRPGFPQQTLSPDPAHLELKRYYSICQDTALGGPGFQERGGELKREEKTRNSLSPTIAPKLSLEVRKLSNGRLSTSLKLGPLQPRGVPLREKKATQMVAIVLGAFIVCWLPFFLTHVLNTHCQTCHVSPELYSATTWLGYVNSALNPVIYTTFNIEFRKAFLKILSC
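Cells at 1500/well, incubated overnight, then treated with pinned compounds (dopamine as control) for 90 min at 37 degrees C. DiscoveRx reagent added for 30 - 60 minutes at room temperature; luminescence read.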
a7 integrin act = activators of alpha7 integrin expression for muscular dystrophy. 350,000 tested, 0.064% active. Potency, µM (highest dose often 38.3 µM), most hits filed as activators. alpha7betagal myoblasts, beta-gal FDG fluorescence, 48 h. AID 624291; note: nearly all actives have a fitted effect of over 60% in size
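Alpha7betagal+/- myoblasts (passage 13) were plated 16-24 hr, then exposed to compounds (1:260 dilution of DMSO stock) for 48 hours at 37C. After MPER lysis, β-galactosidase reporter activity was read as FDG fluorescence (ex 480/em 540) after 30 minutes.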
IL-1B inflam inh = inhibitors of inflammasome signaling (IL-1 beta secretion); activity change, % at 57.5 µM; THP-1 LPS/ATP IL-1B secretion, AlphaLISA, 16 h; stronger effect = lower value; AID 743279; 360,000 tested, 4.7% active; in the data active = activity change below about -50%; inconclusive = mostly about -30% to -49%
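THP-1 cells pretreated 1 hr with compounds (up to 57.5 uM final), then stimulated with LPS (250 ng/mL final) plus ATP (1.25 mM final); secreted IL-1B measured by AlphaLISA after 16 hr, decreased signal indicating inhibition.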
DRD3 antagonist = antagonists of human D3 dopamine receptor; P35462; D3R cells, DiscoveRx beta-arrestin luminescence, antagonist mode; stronger effect = lower value; max response, negative = inhibition, %; 360,000 tested, 2.5% active; AID 652054; in the data active = max response below about -50%; inconclusive = no clear call, values can overlap the other calls
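Cells expressing the human receptor were seeded at 1500 cells/well, incubated overnight at 37 degrees C in 5% CO2, then exposed to library compounds with dopamine controls for 90 minutes at 37 degrees C before luminescent detection.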
S2 tox = viability counter-screen for ATXN expression inhibitors; Potency, µM (doses to about 56.7 µM), actives largely listed as cytotoxic; S2 cells (HEK-293 line with an ATXN2-luciferase reporter) viability, CellTiter-Fluor protease fluorescence, 24 h; 400,000 tested, 0.49% active; note: nearly all actives have a fitted effect of over 40% in size
Numbers stand for hits; ! = repeats disagree; [ ] = dose if it differs, or a comment. Unless noted, calls come from the whole dose curve; as a rule, active = well fitted curve in the direction sought with a large enough effect; inconclusive = small, poorly fitted or top-dose-only effect, or another doubt; inactive = no such curve, though single readings can be large; an effect the other way counts as inactive or inconclusive.

Cc1ccc(NC(=O)/C(C#N)=C/c2ccc(Sc3nc(C)cc(C)n3)o2)cc1 was read as ATXN2 expr inh inactive, DRD3 agonist inactive, a7 integrin act inactive, IL-1B inflam inh inactive, DRD3 antagonist inactive and S2 tox inactive.
CC(C)c1ccc(OCc2cccc(C(=O)N/N=C/c3cccnc3)c2)cc1 was read as ATXN2 expr inh 10.6µM, DRD3 agonist inactive, a7 integrin act inactive, IL-1B inflam inh inactive, DRD3 antagonist inactive and S2 tox inactive.
`OC[C@@H]1[C@@H](c2ccccc2)C(c2ccc(F)cc2)=NN1c1ccccc1` gave ATXN2 expr inh inactive, DRD3 agonist 37.7, a7 integrin act inactive, IL-1B inflam inh inactive and DRD3 antagonist inactive.
Cn1c(CCN2CCOCC2)nc2cc(NC(=O)COc3ccc([N+](=O)[O-])cc3)ccc21 was read as ATXN2 expr inh inactive, DRD3 agonist inactive, a7 integrin act inconclusive, IL-1B inflam inh inactive, DRD3 antagonist inactive and S2 tox inactive.
Cc1c(C(=O)NNS(=O)(=O)c2ccccc2Cl)sc(=S)n1C was read as ATXN2 expr inh inactive, DRD3 agonist inactive, a7 integrin act inactive, IL-1B inflam inh inactive, DRD3 antagonist inactive and S2 tox inactive.
Screening COc1cc(-c2nnc(-c3ccc(S(=O)(=O)c4ccccc4)cc3)o2)cc(OC)c1OC returned ATXN2 expr inh inactive, DRD3 agonist inactive, a7 integrin act inactive, IL-1B inflam inh inactive, DRD3 antagonist inactive and S2 tox inactive.
`Cc1ccc(N=Nc2c(N)nn3c(N)c(C#N)c(C)nc23)cc1` gave DRD3 agonist inactive, a7 integrin act inactive, IL-1B inflam inh inactive, DRD3 antagonist inactive and S2 tox inactive.
`CCN1CCN(C(=O)C2CCN(S(=O)(=O)c3ccc(Br)cc3)CC2)CC1` gave ATXN2 expr inh inactive, DRD3 agonist inactive, a7 integrin act inactive, IL-1B inflam inh inactive, DRD3 antagonist inactive and S2 tox inactive.
For CCOC(=O)CCC(NC(=O)CC(=O)NC(CCC(=O)OCC)C(=O)OCC)C(=O)OCC (centres undefined) the results were ATXN2 expr inh inactive, DRD3 agonist inactive, a7 integrin act inconclusive, IL-1B inflam inh inactive, DRD3 antagonist inactive and S2 tox inactive.
Cc1[nH]n(-c2ccccc2)c(=O)c1/C=N/NC(=O)c1cccc([N+](=O)[O-])c1 was read as ATXN2 expr inh 14µM, DRD3 agonist inactive, a7 integrin act inactive, IL-1B inflam inh inactive, DRD3 antagonist inactive and S2 tox inconclusive.
Screening CCN1CCN(C(=O)c2ccccc2N(Cc2ccccc2)S(C)(=O)=O)CC1 returned ATXN2 expr inh inactive, DRD3 agonist inactive, a7 integrin act inactive, IL-1B inflam inh inactive, DRD3 antagonist inactive and S2 tox inactive.
CC(C)(C)c1[nH]nc2c1C(C1C=CCCC1)C(C#N)=C(N)O2 (centres undefined) was read as ATXN2 expr inh inactive, DRD3 agonist inactive, a7 integrin act inactive, IL-1B inflam inh inactive, DRD3 antagonist inactive and S2 tox inactive.
Cc1cc(C)n(CC(=O)n2c3c(c4ccccc42)CCCC3)n1 was read as ATXN2 expr inh inactive, DRD3 agonist inactive, a7 integrin act inactive, IL-1B inflam inh inactive, DRD3 antagonist inactive and S2 tox inactive.
CCOC(=O)C(=O)NCC(c1ccco1)S(=O)(=O)c1cccs1 (centres undefined) was read as ATXN2 expr inh inactive, DRD3 agonist inactive, a7 integrin act inactive, IL-1B inflam inh -51, DRD3 antagonist inactive and S2 tox inactive.
`O=C1CN(S(=O)(=O)c2ccc(Cl)cc2C(F)(F)F)CCN1` gave ATXN2 expr inh inactive, DRD3 agonist inactive, a7 integrin act inactive, IL-1B inflam inh inactive, DRD3 antagonist inactive and S2 tox inactive.
For CC1(C)CC(=O)C=C(NC2=CC3OC(c4ccccc4)OCC3OC2=O)C1 (centres undefined) the results were ATXN2 expr inh inactive, DRD3 agonist inactive, a7 integrin act inactive, IL-1B inflam inh inactive, DRD3 antagonist -54 and S2 tox inconclusive.
For COc1ccccc1NC(=S)N(CCN1CCCCCC1)Cc1cccs1 the results were ATXN2 expr inh inactive, DRD3 agonist inactive, a7 integrin act inactive, IL-1B inflam inh inactive, DRD3 antagonist -57.7 and S2 tox inactive.
CCCCn1nnnc1SCC(=O)c1cc(Cl)ccc1OC was read as ATXN2 expr inh inactive, DRD3 agonist inactive, a7 integrin act inactive, IL-1B inflam inh -57, DRD3 antagonist inactive and S2 tox inactive.
Screening COc1ccccc1N1CC(C(=O)Nc2cccc(C(=O)O)c2)CC1=O (centres undefined) returned ATXN2 expr inh inactive, DRD3 agonist inactive, a7 integrin act inactive, IL-1B inflam inh inactive, DRD3 antagonist inactive and S2 tox inactive.
Screening CC1=CC(C)(C)N2C(=O)C3(NCCc4c3[nH]c3ccccc43)c3cc(C)cc1c32 (centres undefined) returned ATXN2 expr inh inactive, DRD3 agonist inactive, a7 integrin act inactive, IL-1B inflam inh inactive, DRD3 antagonist inconclusive and S2 tox 22.4µM.
Screening Cc1ccc(C(=O)NC2CCN(CC(=O)NC3CCC(C)CC3)CC2)cc1 (centres undefined) returned ATXN2 expr inh inactive, DRD3 agonist inactive, a7 integrin act inactive, IL-1B inflam inh inactive, DRD3 antagonist inactive and S2 tox inactive.
Screening CN1CCN(C(=O)c2cccc(-c3cnc4cnc(-c5ccccc5Oc5ccccc5)cn34)c2)CC1 returned ATXN2 expr inh inactive, DRD3 agonist inactive, IL-1B inflam inh -57, DRD3 antagonist inactive and S2 tox inactive.
For CC(C)(C)C(=O)NCCN1C(=O)S/C(=C\c2ccc([N+](=O)[O-])cc2)C1=O the results were DRD3 agonist inactive, a7 integrin act inactive, IL-1B inflam inh -73, DRD3 antagonist inactive and S2 tox inactive.
`CNC(=O)c1cc(Oc2ccc(NC(=O)Nc3ccc(Cl)c(C(F)(F)F)c3)cc2)ccn1` gave ATXN2 expr inh 18µM!, DRD3 agonist inactive, a7 integrin act inactive, IL-1B inflam inh -102, DRD3 antagonist -58 and S2 tox 16µM.
For N/C(Cc1ccc(Cl)cc1)=N\OC(=O)Cc1ccc([N+](=O)[O-])cc1 the results were ATXN2 expr inh inactive, DRD3 agonist inactive, a7 integrin act inactive, IL-1B inflam inh -103, DRD3 antagonist inactive and S2 tox inactive.
`CC(C(=O)NC1C=CS(=O)(=O)C1)N1C(=O)/C(=C/c2ccc(Cl)cc2)SC1=S` (centres undefined) gave DRD3 agonist inactive, a7 integrin act inactive, IL-1B inflam inh -59, DRD3 antagonist inactive and S2 tox inconclusive.
COc1ccc(C(c2nnnn2C2CCCCC2)N2CCN(C/C=C/c3ccccc3)CC2)cc1 (centres undefined) was read as ATXN2 expr inh inconclusive, DRD3 agonist inactive, IL-1B inflam inh inactive, DRD3 antagonist -84 and S2 tox inconclusive.
CC(C)c1cc(=O)n2[nH]c(SCc3ccc(Cl)cc3)nc2n1 was read as ATXN2 expr inh inactive, DRD3 agonist inactive, a7 integrin act inactive, IL-1B inflam inh inactive, DRD3 antagonist inactive and S2 tox inactive.
Screening COc1ccc(C2=Nn3c(nnc3-c3ccc(OC)cc3)SC2)cc1 returned ATXN2 expr inh inactive, DRD3 agonist inactive, a7 integrin act inactive[7.66 µM], IL-1B inflam inh inactive, DRD3 antagonist inconclusive and S2 tox inactive.
`S=C(NCc1ccco1)Nc1ccc(Cl)c(Cl)c1` gave ATXN2 expr inh inconclusive, DRD3 agonist inactive, a7 integrin act inactive, IL-1B inflam inh -101, DRD3 antagonist inactive and S2 tox inactive.
`O=C(CN(C(=O)c1ccccc1)C(=O)c1ccccc1)OCc1ccccc1` gave ATXN2 expr inh inactive, DRD3 agonist inactive, a7 integrin act inactive, IL-1B inflam inh inactive, DRD3 antagonist inactive and S2 tox inactive.
`COc1cccc(CNC(=O)c2ccc(-c3nc(CS(=O)c4ccccc4)c(C)o3)cc2)c1` (centres undefined) gave ATXN2 expr inh inactive, DRD3 agonist inactive and S2 tox inactive.

Source: PubChem (National Center for Advancing Translational Sciences (NCATS))
